Assay results as given in PubChem BioAssay (EPA / NIEHS).
Results filed as inconclusive are left out. The source made the active and inactive calls. The calls were made as follows: active = hit-call score of the fitted dose curve at least 0.9, where 1 is the maximum; inconclusive = response in the unintended direction; inactive = score below 0.9.

Assay: CLD_ACTIN_48hr: CellzDirect (CLD) Gene Expression Assay for Baseline Control (Actin) at 48 hours (AID 2283702)
Method: CLD_48hr is a cell-based, multiplexed-readout assay that uses hepatocyte, a human liver primary cell, with measurements taken at 48 hours after chemical dosing in a 96-well plate.CLD_ACTIN_48hr is one of 16 assay component(s) measured or calculated from the CLD_48hr assay. It is designed to make measurements of mRNA induction, a form of inducible reporter, as detected with chemiluminescence signals by Quantitative Nuclease Protection Assay (qNPA) technology.Data from the assay component CLD_ACTIN_48hr was analyzed at the endpoint, CLD_ACTIN_48hr, in the positive analysis fitting direction relative to DMSO as the negative control and baseline of activity. Using a type of inducible reporter, gain-of-signal activity can be used to understand changes in the reporter gene as they relate to the gene ACTA1. Furthermore, this assay endpoint can be referred to as a secondary readout, because this assay has produced multiple assay endpoints where this one serves a background control function. To generalize the intended target to other relatable targets, this assay endpoint is annotated to the background measurement intended target family, where subfamily is baseline control.
Human hepatocyte cultures were treated daily for two consecutive days with fresh dosing solutions containing appropriate concentrations of the 320 ToxCast chemicals (chemical identities were blinded to CellzDirect and other ToxCast collaborators), vehicle control (0.2% DMSO), and positive control inducers as summarized in Table 1. Due to the large number of treatment groups and chemicals examined, the ToxCast chemicals were divided into two groups (spanning two independent cultures of hepatocytes from separate donor preparations (Hu778: ToxCast plates 1 and 2; Hu776: ToxCast plates 3 and 4). Each preparation of human hepatocyte cultures was treated with respective vehicle control, medium only control, set of six positive controls/reference chemicals for the five hepatic receptor pathways, and a subset of eight of the ToxCast chemicals (indoxacarb, pyrithiobac-sodium, norflurazon, cyhalofop-butyl, methomyl, thiram, acetochlor, and propiconazole). These replicate data, coupled with internal replicates designed within the blinded ToxCast chemical library, provided additional data to evaluate interindividual differences between hepatocyte preparations and their potential impact on chemical profiles.Cell morphology and integrity were evaluated using phase-contrast microscopy as an indicator of hepatocyte cell health (Tyson & Green, 1987). Cultures for each treatment group (i.e., media, vehicle [0.2% DMSO], positive control inducers [multiple concentrations], and the ToxCast chemicals [multiple concentrations]) were observed and cell morphology was assessed relative to vehicle control cultures at each harvest time point (0, 6, 24, or 48 h). […] Images were evaluated at the conclusion of the study to assess changes in cell integrity and account for the effects of chemical exposure on uncharacteristic changes in concentration-dependent gene expression profiles. The results from these determinations of apparent cytotoxicity were annotated (yes/no) alongside the corresponding qNPA data for reference.At the conclusion of each treatment period, hepatocyte cultures (96-well) were washed with 1 volume of HBSS, lysed by addition of 25 ul ArrayPlate lysis buffer (HTG, Tucson, AZ), and 70 ul/well of Denaturation Oil, denatured by incubation at 95C for 10 min, and frozen at approximately -70C until analysis by nuclease protection assay (qNPA) (Roberts et al., 2007). For qNPA analysis, cell lysates were thawed at 50C for approximately 30 min, qNPA probes were added, and samples were incubated at 95C for 10 min to begin the detection process by denaturing the target RNA, dissociating the duplexes and secondary structure hybridization. At the conclusion of the hybridization period, S1 nuclease reagent was added to each sample to digest all nonprotected nucleotides at 50C for 60-90 min. […]
In the case of `CC(C)OC(=O)Nc1cccc(Cl)c1`, the outcome is reported as “inactive”. For `OCCOc1ccccc1`, the outcome was “inactive”. In the case of `Cc1cc(C)nc(NC(=O)NS(=O)(=O)c2ccccc2C(=O)OC2COC2)n1`, the outcome is reported as “inactive”. In the case of `O=[N+]([O-])/N=C1\NCCN1Cc1ccc(Cl)nc1`, the outcome is reported as “inactive”. In the case of `O=C(O)C(F)(F)C(F)(F)C(F)(F)C(F)(F)C(F)(F)C(F)(F)C(F)(F)F`, the outcome is reported as “inactive”. For `CC1(c2ccc(Oc3ccccc3)cc2)OC(=O)N(Nc2ccccc2)C1=O` (stereo not drawn), the outcome was “inactive”. With `Cc1[nH]c(=O)n(C(C)(C)C)c(=O)c1Cl` the outcome was “inactive”. With `CNC(=O)CSP(=S)(OC)OC` the outcome was “inactive”. In the case of `O=C(NC(=O)c1c(F)cccc1F)Nc1ccc(OC(F)(F)C(F)OC(F)(F)F)c(Cl)c1` (stereo not drawn), the outcome is reported as “inactive”. In the case of `O=C(O)CCCOc1ccc(Cl)cc1Cl`, the outcome is reported as “inactive”. With `O=C1c2ccccc2C(=O)N1SC(Cl)(Cl)Cl` the outcome was “inactive”. With `N#Cc1c(Cl)c(Cl)c(Cl)c(C#N)c1Cl` the outcome was “inactive”. For `COC(=O)c1ccccc1S(=O)(=O)NC(=O)Nc1nc(C)nc(OC)n1`, the outcome was “inactive”. With `CCC(C)(NC(=O)c1cc(Cl)c(C)c(Cl)c1)C(=O)CCl` (stereo not drawn) the outcome was “inactive”. For `CC(C)N(C(=O)COc1nnc(C(F)(F)F)s1)c1ccc(F)cc1`, the outcome was “inactive”. For `CNC(=O)Oc1ccccc1OC(C)C`, the outcome was “inactive”. For `O=S(=O)(O)C(F)(F)C(F)(F)C(F)(F)C(F)(F)C(F)(F)C(F)(F)C(F)(F)C(F)(F)F`, the outcome was “inactive”. With `O=C(O)COc1ccc(Cl)cc1Cl` the outcome was “inactive”. In the case of `O=[N+]([O-])c1c(Cl)c(Cl)c(Cl)c(Cl)c1Cl`, the outcome is reported as “inactive”. In the case of `CC[C@H](C)[C@H]1O[C@]2(C=C[C@@H]1C)C[C@@H]1C[C@@H](C/C=C(\C)[C@@H](O[C@H]3C[C@H](OC)[C@@H](O[C@H]4C[C@H](OC)[C@@H](O)[C@H](C)O4)[C@H](C)O3)[C@@H](C)/C=C/C=C3\CO[C@@H]4[C@H](O)C(C)=C[C@@H](C(=O)O1)[C@]34O)O2` (tested in a mixture with another compound), the outcome is reported as “inactive”. For `CNC(=O)/C=C(\C)OP(=O)(OC)OC`, the outcome was “inactive”. With `COP(=O)(OC)OC=C(Cl)Cl` the outcome was “inactive”. In the case of `CNC(=O)Oc1cccc(N=CN(C)C)c1`, the outcome is reported as “inactive”. For `CCN(CC)C(=O)SCc1ccc(Cl)cc1`, the outcome was “inactive”. For `N#CN`, the outcome was “inactive”. In the case of `Oc1cc(Cl)ccc1Oc1ccc(Cl)cc1Cl`, the outcome is reported as “inactive”. With `CCOCN(C(=O)CCl)c1c(C)cccc1CC` the outcome was “inactive”. With `CCS(=O)(=O)c1cccnc1S(=O)(=O)NC(=O)Nc1nc(OC)cc(OC)n1` the outcome was “inactive”.
